# Results: the supplement of paper PMC10646978
# ± gives the standard deviation.
# Assays:
# Conditions in all cases: modulator concentration 10 µM
# [1] = system: RAW-Dual (murine macrophage reporter line); experiment: NF-kB reporter (SEAP) activity fold change vs agonist alone; higher = enhanced NF-kB activity
# Outline: (§1)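 RAW-Dual murine macrophage reporter cells were seeded at 50 000 per well in 384-well plates and pre-incubated 1 hour at 37 °C with compound pin-transferred to 10 μM final. After 1 hour, a PRR agonist was added and cells incubated overnight. Supernatant NF-κB (SEAP, QUANTI-Blue, 620 nm absorbance) and IRF (Lucia luciferase, QUANTI-Luc, luminescence) signals were divided by the mean agonist-only control on the same plate to give fold change. Two replicate plates were averaged, with errors by propagation.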
# [2] = system: RAW-Dual (murine macrophage reporter line); experiment: IRF reporter (Lucia luciferase) activity fold change vs agonist alone; higher = enhanced IRF activity
# Outline: as §1
# [3] = system: RAW-Dual (murine macrophage reporter line); experiment: viability score (confluency relative to resting cells, overnight) (fraction); higher = more viable, active = viable (0.7 or more)
# Outline: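 In 384-well plates, RAW-Dual macrophages received compound at a final 10 μM overnight. Two confluency masks were then made with IncuCyte software from IncuCyte images of all imaged wells. The viability score is defined as confluency relative to resting cells. Passing the cutoff required both masks to lie above 70% of resting cells.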
# [4] = agonist: CpG ODN 1826 0.5 ug/mL
Structure (SMILES),"NF-kB reporter [1, 4]",NF-kB reporter ([1]; agonist: LPS 0.1 ug/mL),NF-kB reporter ([1]; agonist: MPLA […]),IRF reporter ([2]; agonist: 3'3'-cGAMP 10 ug/mL),IRF reporter ([2]; agonist: LPS 0.1 ug/mL),IRF reporter ([2]; agonist: MPLA […]),viability score [3]
Brc1c(NC2=NCCN2)ccc2nccnc12 [Prestw-1751],1.24 ± 0.13,0.858 ± 0.079,0.97 ± 0.035,1.02 ± 0.043,1.01 ± 0.054,1.01 ± 0.12,0.996 (active)
CCOC(=O)C1=C(Nc2ccccc2)SC(=Cc2ccc(O)c(OCC)c2)C1=O,1.1 ± 0.093,1.03 ± 0.07,1.15 ± 0.18,1.1 ± 0.036,1.26 ± 0.12,1.12 ± 0.16,1.01 (active)
S=c1n(CN2CCOCC2)nc(-c2ccccc2Br)n1-c1ccccc1,1.08 ± 0.19,0.947 ± 0.099,0.951 ± 0.073,0.884 ± 0.031,1.21 ± 0.12,1.22 ± 0.17,1 (active)
CCOC(=O)c1ccc(NC(=O)c2sc(NC(=O)c3cc(OC)c(OC)c(OC)c3)c(C(=O)OCC)c2C)cc1,1 ± 0.095,1.02 ± 0.079,0.895 ± 0.058,0.969 ± 0.025,1.53 ± 0.25,1.14 ± 0.12,1.01 (active)
COc1ccc(-c2oc(N=Cc3ccccc3O)c(C#N)c2-c2ccc(OC)cc2)cc1,0.895 ± 0.075,1.21 ± 0.079,0.997 ± 0.035,0.921 ± 0.2,1.05 ± 0.089,1.12 ± 0.18,1 (active)
Br.Cc1ccc(-c2csc(N3N=C(c4ccc(F)cc4)CC3c3ccc(C(C)C)cc3)n2)cc1C (stereo not drawn),0.948 ± 0.083,1.01 ± 0.072,0.903 ± 0.088,0.824 ± 0.027,1.35 ± 0.14,1.13 ± 0.099,1 (active)
O=C(NC1CC2CCC1C2)c1ccccc1Cl (stereo not drawn),0.725 ± 0.064,0.801 ± 0.047,1.08 ± 0.099,0.983 ± 0.049,1.35 ± 0.12,1.51 ± 0.24,1.02 (active)
CC(C)n1cnc(S(=O)(=O)N2CCC(S(=O)(=O)Cc3ccccc3)CC2)c1,0.891 ± 0.05,0.891 ± 0.072,1.02 ± 0.055,1.06 ± 0.062,1.3 ± 0.3,1.37 ± 0.34,1 (active)
CC1=C(C)CC2C(=O)N(c3ccccc3C)C(=O)C2C1 (stereo not drawn),0.797 ± 0.064,0.889 ± 0.068,1.06 ± 0.12,0.982 ± 0.045,1.35 ± 0.078,1.33 ± 0.15,1.01 (active)
Cc1cc(NC(=O)CC(C)C)ccc1N1CCCCC1=O,1.03 ± 0.097,1.03 ± 0.085,0.936 ± 0.11,1 ± 0.065,1.23 ± 0.11,1.14 ± 0.32,1.01 (active)
Oc1nc[nH]n1,1.05 ± 0.087,0.927 ± 0.067,1.02 ± 0.022,1 ± 0.06,0.923 ± 0.04,0.838 ± 0.074,1 (active)
CCCCOc1cc(C(=O)NCCN(CC)CC)c2ccccc2n1.Cl,0.759 ± 0.17,1.04 ± 0.18,1.04 ± 0.067,0.776 ± 0.039,1.41 ± 0.41,1.82 ± 0.14,0.93 (active)
COc1ccc(C(O)CN2CCN(c3cccc(C)c3C)CC2)cc1OC (stereo not drawn),0.724 ± 0.18,0.928 ± 0.095,0.95 ± 0.06,0.956 ± 0.054,0.873 ± 0.16,1.04 ± 0.12,0.997 (active)
O=C1C(=Cc2ccccc2)SC(=S)N1CO,0.546 ± 0.053,0.757 ± 0.058,0.725 ± 0.08,0.741 ± 0.073,1.03 ± 0.16,1.15 ± 0.32,0.968 (active)
CS(=O)(=O)C1CCN(C(=O)C2(c3ccccc3)CCOCC2)C1 (stereo not drawn),0.986 ± 0.11,1.04 ± 0.083,0.927 ± 0.047,0.977 ± 0.068,1 ± 0.087,1.03 ± 0.33,1.02 (active)
O=C(CCc1csc(NC(=O)c2ccco2)n1)Nc1ccc(Cl)cc1,0.9 ± 0.069,0.87 ± 0.071,0.973 ± 0.097,0.883 ± 0.045,1.44 ± 0.23,1.55 ± 0.43,0.974 (active)
O=C(c1cc2ccccc2o1)N1CC(N2C(=O)CNC2=O)C1,1.17 ± 0.28,1.04 ± 0.081,1.06 ± 0.077,0.933 ± 0.038,1.12 ± 0.15,1.33 ± 0.13,0.989 (active)
CN(C)c1nc(CNC(=O)c2cnn(-c3ccccc3)n2)nc(N2CCCC2)n1,1.01 ± 0.052,1.1 ± 0.086,1.02 ± 0.11,1.05 ± 0.054,1.26 ± 0.08,1.13 ± 0.31,1.02 (active)
COC(=O)CCc1ccc(OCC(O)CNC(C)C)cc1 (stereo not drawn) [Prestw-1137],1.06 ± 0.087,1.06 ± 0.084,1.02 ± 0.081,0.951 ± 0.043,0.911 ± 0.067,0.827 ± 0.11,1 (active)
Nc1ncn(C2OC(CO)C(O)C2O)c(=O)n1 (stereo not drawn),2.76 ± 0.66,1.35 ± 0.075,4.3 ± 0.27,0.541 ± 0.026,0.728 ± 0.099,0.714 ± 0.085,0.808 (active)
CC1C(=O)N2CCCc3cc(S(=O)(=O)N4CCN(c5cccc(Cl)c5)CC4)cc1c32 (stereo not drawn),0.755 ± 0.24,0.894 ± 0.073,0.971 ± 0.052,0.598 ± 0.044,1.2 ± 0.23,1.22 ± 0.37,0.996 (active)
COc1ccc(NC(=O)CN2C(=O)c3cccc4cccc(c34)C2=O)cc1,0.966 ± 0.059,0.998 ± 0.087,0.938 ± 0.063,0.939 ± 0.033,1.2 ± 0.11,1.1 ± 0.12,1 (active)
Cc1cc(Cl)ccc1NC(=O)c1ccc(CN2CCN(c3ccccc3)CC2)cc1,0.684 ± 0.053,0.999 ± 0.07,0.978 ± 0.085,0.803 ± 0.037,1.07 ± 0.069,1.2 ± 0.11,1.02 (active)
O=c1c(O)c(-c2ccccc2)oc2cc(O)ccc12,1.21 ± 0.34,1.37 ± 0.084,1.43 ± 0.15,0.764 ± 0.026,0.947 ± 0.12,0.789 ± 0.077,1 (active)
